Lassa entry inh: Lassa virus entry inhibition | Lassa virus pseudotype entry inhibition, cell reporter | Potency, µM (doses to about 37.9 µM), for the others: at the highest dose activity change, negative = inhibition, usual class: inhibitors | 300,000 compounds, 1.2% hits; calls by dose curve; tested in HEK293 cells; also: nearly all actives have a fitted effect of over 50% in size
Marburg entry inh: blocks Marburg virus binding to or entry into cells. Marburg virus pseudotyped entry inhibition, cell reporter. Potency, µM (titrated, usually from 37.8 µM), inactives show at the top dose activity change, negative = inhibition, usual class: inhibitors. 300,000 compounds, 1.8% hits; calls by dose curve; tested in HEK293 cells
AMA1 RON2 block: disrupts binding of P. falciparum AMA1 to RON2; Potency, µM (top dose mostly 58.2 µM), without a hit: at the top dose activity change, negative = inhibition, hits mostly inhibitors; AlphaScreen AMA1-biotinylated RON2 peptide binding; AID 720542; 360,000 compounds, 0.2% hits;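 also: 0% = vehicle wells and -100% = peptide control; nearly all actives have a fitted effect of over 45% in size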
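AMA1 (3D7) with his tag at 25 nM final met compounds first, then biotinylated RON2 peptide at 25 nM; detection used donor plus acceptor beads, 10 µg/mL apiece, read by AlphaScreen after 30 min at room temperature.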
AmpC detergent: blocks E. coli AmpC beta-lactamase in detergent assay; P00811; Potency, µM (titrated, usually from 114 µM), for the others: at the top dose activity change, negative = inhibition, actives largely listed as inhibitors; 370,000 compounds, 0.041% hits; AmpC hydrolysis of nitrocefin, absorbance 480 nm, 0.01% Triton;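 also: 0% = no-compound wells and -100% = no-enzyme wells; nearly all actives have a fitted effect of over 25% in size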
Target sequence (P00811 whole entry, looked up): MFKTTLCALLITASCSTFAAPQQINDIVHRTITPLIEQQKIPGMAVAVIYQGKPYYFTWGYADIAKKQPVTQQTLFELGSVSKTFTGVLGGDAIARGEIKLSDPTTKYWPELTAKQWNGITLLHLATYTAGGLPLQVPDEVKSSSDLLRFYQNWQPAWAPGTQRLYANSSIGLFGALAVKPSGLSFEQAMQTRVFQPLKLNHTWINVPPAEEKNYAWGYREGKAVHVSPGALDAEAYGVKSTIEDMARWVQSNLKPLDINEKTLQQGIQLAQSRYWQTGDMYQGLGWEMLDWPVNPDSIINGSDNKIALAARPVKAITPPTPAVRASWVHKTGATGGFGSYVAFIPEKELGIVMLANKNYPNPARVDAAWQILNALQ
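AmpC (5.3 nM in the dispensed reagent) in 20 mM phosphate pH 7.0 with 0.01% (detergent screen) or 0.0001% Triton X-100 was preincubated with compounds for 15 min at room temperature. Nitrocefin was then added from an 800 uM solution, and hydrolysis was followed at 480 nm.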
AmpC no deterg: AmpC beta-lactamase inhibition without detergent; AID 485341; AmpC nitrocefin hydrolysis, absorbance 480 nm, 0.0001% Triton; P00811; 330,000 compounds, 0.52% hits; Potency, µM (highest dose often 57.1 µM), without a hit: at the top dose activity change, negative = inhibition, hits mostly inhibitors;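 also: plate controls were no compound for no effect and no enzyme for full effect; nearly all actives have a fitted effect of over 20% in size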
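AmpC (5.3 nM in the dispensed reagent) in 20 mM phosphate pH 7.0 with 0.01% (detergent screen) or 0.0001% Triton X-100 was preincubated with compounds for 15 min at room temperature. Nitrocefin was then added from an 800 uM solution, and hydrolysis was followed at 480 nm.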
* marks the source's active call; other numbers are inactive results; ? = inconclusive; . = not tested or not shown; [ ] = remark or other dose. Hits are enriched below; roughly 2.3% of the tested compounds scored in any of these assays. Unless noted, calls follow the shape of the dose curve; as a rule, active = well fitted curve in the direction sought with a large enough effect; inconclusive = small, poorly fitted or top-dose-only effect, or another doubt; inactive = no such curve, though single readings can be large; an effect the other way counts as inactive or inconclusive. Unless noted, % is scaled to controls: 0 for no effect and ±100 for the full control effect; potency is read from the fitted curve at half-maximal effect.

SMILES	Lassa entry inh	Marburg entry inh	AMA1 RON2 block	AmpC detergent	AmpC no deterg
COc1ccc2nc(SC)c(C#N)cc2c1	16.1%	?	0.5%	-3.8%	-24.4%
CC(=O)NCc1cc(Cl)c2cccnc2c1O	.	.	.	-6.5%	-5.7%
O=C(NC(=O)c1ccccc1)Nc1ccccc1	?	2.82µM*	-8.8%	7.2%	-14.1%
COc1ccccc1CNC(=O)CCCn1c(=O)c2cccn2c2ccccc21	2.5%[46.1 µM]	.	.	17.9%	.
CCOc1ccc(/C=C/c2nc(C#N)c(N3CCN(CC)CC3)o2)cc1	-3.1%[46.1 µM]	-12.8%[46.1 µM]	.	-6.8%	.
CC1=CC(=O)C=C(C)C1=NOS(=O)(=O)c1ccccc1	10µM*	?	-28.3%	-10.1%	-1.9%
Cc1cc(Cl)c(OCCOCCN2CCCCC2)c(Br)c1	-26.7%	?	-23.8%	-3.5%	-23.3%
CCOC(=O)c1cnc2ccc(C(=O)OC)cc2c1Nc1ccccc1CC	17.3%[46.1 µM]	?	.	-2.6%	.
CCOC(=O)c1c(-c2ccc(C)o2)csc1NC(=O)CSc1nnnn1-c1ccccc1	-26.0%	?	-2.3%	-11.9%	11.2µM*
CCOC(=O)c1c(Nc2ccc(C)c(C)c2)nnc(-c2ccccc2)c1-c1ccccc1	-28.1%[46.1 µM]	-21.4%[46.1 µM]	.	3.0%	.
CC(C)c1ccc(S(=O)(=O)c2cc3cc(Br)ccc3oc2=O)cc1	?	11.2µM*	11.9%[2.32 µM]	-3.3%	-19.3%
CC(C)C1CC(CCN)(Cc2ccccc2)CCO1 (configuration not stated)	0.2%[46.1 µM]	14.6µM*	5.5%	-8.4%	15.7%
COc1ccccc1NC(=O)C1=C(C)Nc2nc(SCc3ccc(Cl)cc3)nn2C1c1ccccc1Cl (configuration not stated)	-8.8%[46.1 µM]	-5.6%[46.1 µM]	.	17.8%	.
Cc1ccc(NC(=O)c2ccc3c(c2)OCCO3)cc1	4.47µM*	12.6µM*	10.7%	-15.5%	-23.9%
COC1=CC(=O)C(OC)=C(OC)C1=O	15.8µM*	?	-0.4%	.	.
Cc1ccccc1/C=C1\SC(=S)N(/N=C/c2cc([N+](=O)[O-])ccc2O)C1=O	18.0%[46.1 µM]	23.3%[46.1 µM]	11.6%	1.0%	28.2µM*
Cc1cccnc1NC(=O)c1ccc2c(c1)NC(=O)C(C)S2 (configuration not stated)	?	9.0%	3.7%	-20.9%	-15.6%
CCOC(=O)N1CCN(C(=O)CN(Cc2ccc(Cl)cc2)S(C)(=O)=O)CC1	-12.0%	16.4%	9.8%	-2.8%	65.1%
Oc1cccc(/C=N/Nc2cc(N3CCOCC3)nc(N3CCOCC3)n2)c1	?	2.59µM*	-4.6%	-0.9%	-19.8%
O=C1c2cc(Br)ccc2N(Cc2ccc(Br)cc2)S(=O)(=O)C1c1cc(Cl)c(Cl)cc1[N+](=O)[O-] (configuration not stated)	.	.	-5.7%	.	2µM*
Cc1cc2c(s1)c1c(n2C)C(=O)N(Cc2ccccc2F)C1	.	.	.	?	146.8%
C=CCc1ccccc1OCC(CN1CCCCC1)OC(C)=O (configuration not stated)	15.5%	2.2%	0.2%	7.4%	3.3%
COc1cc2c(cc1OC)n(CC(=O)c1cc(C)ccc1C)c(=O)n1nc(CCn3nc(C)cc3C)nc21	-6.6%[46.1 µM]	.	.	0.2%	.
COc1ccc(Nc2nc(N)c3cc(OC)c(OC)cc3n2)cc1	18.6%[46.1 µM]	11.2µM*	.	12.6%	.
CO[C@@]1(NC(=O)Cc2cccs2)C(=O)N2C(C(=O)O)=C(COC(N)=O)CS[C@@H]21	-8.7%	-7.5%	44.3%	39.8µM*	-41.2%
COc1ccc(C(=O)NC(=S)NNC(=O)c2ccccc2O)cc1	-4.2%	12.6µM*	70.2%	1.7%	-26.2%
COc1ccc(CC(=O)NCc2ccc3c(c2)cc(C)n3C)cc1OC	.	.	-7.2%	-10.3%	11.1%

Screens deposited in PubChem by National Center for Advancing Translational Sciences (NCATS).
